# Measured values as given in PubChem BioAssay (NCI).
# Compounds without any hit were thinned out: in the full panel of roughly 83,000, 20% have a hit.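 Single-concentration screen, 48 h exposure, 96-well plates. Endpoint: percent growth. Below 10 = active.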 Unmarked numbers belong to inactive results. Activity calls are given as the source filed them.
# System: T-47D breast
# Assay: NCI-60 one-dose screen, 48 h (100 = growth as untreated, 0 = no growth, -100 = all killed)
# Conditions: 10 µM
row,SMILES,growth
1,N#Cc1ccc(-c2nn(-c3ccc(C(=O)O)cc3)cc2CNc2cc(Cl)cc(C(F)(F)F)c2)cc1,8.34% (active)
2,CN1C(=O)N(C)C2SC(N/N=C/c3ccccc3F)=NC21 (centres undefined),64.3%
3,COc1cc2c(cc1OC)/C(=C\c1sc(Nc3ccc(O)cc3)nc1O)C(C(=O)O)=N2,46.7%
4,CN1CCN(c2ccc(C(=O)/C=C/c3cc(C(F)(F)F)ccc3Cl)cc2)CC1,-37.4% (active)
5,CC(=O)c1cc(C(=O)c2ccc3c(c2)NC(=O)CO3)n2ccc3ccccc3c12,75.3%
6,COc1ccc(C(=O)NC(=S)N2CCN(c3ncnc4c3cnn4-c3ccccc3)CC2)cc1,70.3%
7,CC(=O)Nc1nc(-c2ccc(N3CCN(C)CC3)c(NS(=O)(=O)c3cccc4c(N(C)C)cccc34)c2)cs1,35.6%
8,O=[N+]([O-])c1ccc(-c2nc(-c3ccccc3)c(-c3ccccc3)n2-c2ccc(S(=O)(=O)Nc3ncccn3)cc2)cc1,10.2%
9,O=C(c1ccc(Cl)cc1)C1[C@H](c2ccc(Br)cc2)[C@@H](c2ccccc2)NC12C(=O)Nc1ccc(Br)cc12 (some centres undefined),-54% (active)
10,O=C(CSc1nnc(-c2c[nH]c3ccccc23)n1-c1ccccc1)c1ccc(Cl)cc1,54.6%
11,Cc1noc2c(Cc3ccccc3)nn(CC(=O)N/N=C/c3ccc(Cl)cc3)c(=O)c12,9.05% (active)
12,O=C(NO)c1ccc(CNC(=O)[C@H]2Cc3c([nH]c4ccccc34)[C@H](c3ccc(Cl)cc3)N2)cc1,-2.39% (active)
13,COc1ccc(C(C)=C(c2ccc(OCCCN(C)C)cc2)c2ccc(OCCCN(C)C)cc2)cc1,-76.2% (active)
14,O=C(NCCCCC(c1ccc(F)cc1)c1ccc(F)cc1)NCCCc1cccnc1,5.2% (active)
15,O=C(Nc1cccc(-c2cn(-c3ccc4oc(=O)ccc4c3)nn2)c1)Nc1cc(C(F)(F)F)cc(C(F)(F)F)c1,-0.405% (active)
16,CC(C)Sc1nc(NC2CC2)c(C#N)c(-c2ccccc2)n1,92.7%
17,COc1ccc(CN2[C@@H](C(=O)NCc3ccc(C(=O)NO)cc3)Cc3c([nH]c4ccccc34)[C@@H]2C)cc1,13.9%
18,COC1=C[C@]23CCC(=O)N2CCc2cc4c(cc2[C@@H]3[C@@H]1OC(=O)CCCC(C)C)OCO4,68.3%
19,C=CC(=O)Nc1ccc(C(=O)/C=C/c2ccc(N(C)CCF)cc2)c(O)c1,5.88% (active)

row,SMILES,growth
1,OCc1[nH]nc2cc(Nc3ncc4ccc(Br)c(OC5CCC(O)CC5)c4n3)ccc12 (centres undefined),2.7% (active)
2,OCCNc1oc(-c2ccccc2)nc1[P+](c1ccccc1)(c1ccccc1)c1ccccc1,4.49% (active)
3,CCCCOc1ccc(Nc2nc3ccccc3nc2Nc2ccc(OCCCC)cc2)cc1,79%
4,C=C[C@@]12CN3CC[C@]1(O)[C@@](C(=O)OC)(CO2)c1[nH]c2ccccc2c1C3,40.8%
5,COc1ccc(NC(=O)CSc2nnc(-c3ccc4nc(-c5ccc(Cl)cc5)[nH]c4c3)o2)cc1,96.7%
6,Cc1ccc(-c2ccc(SCC(=O)Nc3ccc(Cl)c(C(F)(F)F)c3)nn2)cc1,26.2%
7,CN1CCN(Cc2ccc(NC(=O)c3cncc(C#Cc4cnc5ccc(N[C@H]6CCOC6)nn45)c3)cc2C(F)(F)F)CC1,-64.7% (active)
8,CN(C)c1ccc(/C=C/c2nc3ccccc3c(=O)n2CC(=O)Nc2ccccc2)cc1,49.3%
9,COc1ccccc1NCc1ccc(CO)n1-c1ccc(C)cc1,77.4%
10,Cc1ccc(-c2nc3ccc(C(=O)N=Nc4c(O)[nH]c5ccc(Cl)cc45)cc3[nH]2)cc1,-4.44% (active)
11,CN1CCN(c2ccc(Nc3nc(N4CCN(S(=O)(=O)c5ccc(Cl)cc5)CC4)c4sccc4n3)cc2)CC1,-34.4% (active)
12,N#Cc1c(-c2ccc(Cl)cc2)cc(-c2ccccc2)nc1OCc1ccccc1,52.3%
13,CN1CCO/C1=C(/NC(=O)c1ccc(Cl)cc1)[P+](c1ccccc1)(c1ccccc1)c1ccccc1,66%
14,O=C(Cc1ccc2c(c1)CN(C1CCC(=O)NC1=O)C2=O)NCCc1ccccc1 (centres undefined),1.71% (active)
15,N#Cc1c(NC(=O)c2ccc(C(F)(F)F)c(Cl)c2)sc2c1CCC(=O)C2,-53% (active)
16,COc1ccc2[nH]c(=O)c(CSc3nccc(-c4ccc(Cl)cc4)n3)cc2c1,-8.11% (active)
17,C=C1CCC2C3(C)COC(c4c(F)cccc4F)OC3CCC2(C)C1C/C=C1/C(=O)OCC1O (centres undefined),1.57% (active)
18,COc1ccc([C@H]2C(C(=O)c3ccc(Cl)cc3)C3(N[C@@H]2c2ccccc2)C(=O)Nc2ccc(Cl)cc23)cc1 (some centres undefined),9.93% (active)

# System: BT-549 breast
# Assay: as above
# Conditions: 10 µM
row,SMILES,growth
1,N#Cc1ccc(-c2nn(-c3ccc(C(=O)O)cc3)cc2CNc2cc(Cl)cc(C(F)(F)F)c2)cc1,-22.5% (active)
2,CN1C(=O)N(C)C2SC(N/N=C/c3ccccc3F)=NC21 (centres undefined),45.4%
3,COc1cc2c(cc1OC)/C(=C\c1sc(Nc3ccc(O)cc3)nc1O)C(C(=O)O)=N2,57.2%
4,CN1CCN(c2ccc(C(=O)/C=C/c3cc(C(F)(F)F)ccc3Cl)cc2)CC1,-72.6% (active)
5,CC(=O)c1cc(C(=O)c2ccc3c(c2)NC(=O)CO3)n2ccc3ccccc3c12,78.3%
6,COc1ccc(C(=O)NC(=S)N2CCN(c3ncnc4c3cnn4-c3ccccc3)CC2)cc1,88.2%
7,CC(=O)Nc1nc(-c2ccc(N3CCN(C)CC3)c(NS(=O)(=O)c3cccc4c(N(C)C)cccc34)c2)cs1,36.6%
8,O=[N+]([O-])c1ccc(-c2nc(-c3ccccc3)c(-c3ccccc3)n2-c2ccc(S(=O)(=O)Nc3ncccn3)cc2)cc1,10.7%
9,O=C(c1ccc(Cl)cc1)C1[C@H](c2ccc(Br)cc2)[C@@H](c2ccccc2)NC12C(=O)Nc1ccc(Br)cc12 (some centres undefined),-73.3% (active)
10,O=C(CSc1nnc(-c2c[nH]c3ccccc23)n1-c1ccccc1)c1ccc(Cl)cc1,69.8%
11,Cc1noc2c(Cc3ccccc3)nn(CC(=O)N/N=C/c3ccc(Cl)cc3)c(=O)c12,89.4%
12,O=C(NO)c1ccc(CNC(=O)[C@H]2Cc3c([nH]c4ccccc34)[C@H](c3ccc(Cl)cc3)N2)cc1,26.9%
13,COc1ccc(C(C)=C(c2ccc(OCCCN(C)C)cc2)c2ccc(OCCCN(C)C)cc2)cc1,-78.4% (active)
14,O=C(NCCCCC(c1ccc(F)cc1)c1ccc(F)cc1)NCCCc1cccnc1,-16.4% (active)
15,O=C(Nc1cccc(-c2cn(-c3ccc4oc(=O)ccc4c3)nn2)c1)Nc1cc(C(F)(F)F)cc(C(F)(F)F)c1,3.59% (active)
16,CC(C)Sc1nc(NC2CC2)c(C#N)c(-c2ccccc2)n1,91.2%
17,COc1ccc(CN2[C@@H](C(=O)NCc3ccc(C(=O)NO)cc3)Cc3c([nH]c4ccccc34)[C@@H]2C)cc1,43.6%
18,COC1=C[C@]23CCC(=O)N2CCc2cc4c(cc2[C@@H]3[C@@H]1OC(=O)CCCC(C)C)OCO4,85.4%
19,C=CC(=O)Nc1ccc(C(=O)/C=C/c2ccc(N(C)CCF)cc2)c(O)c1,-65% (active)

row,SMILES,growth
1,OCc1[nH]nc2cc(Nc3ncc4ccc(Br)c(OC5CCC(O)CC5)c4n3)ccc12 (centres undefined),-42.5% (active)
2,OCCNc1oc(-c2ccccc2)nc1[P+](c1ccccc1)(c1ccccc1)c1ccccc1,-27.9% (active)
3,CCCCOc1ccc(Nc2nc3ccccc3nc2Nc2ccc(OCCCC)cc2)cc1,104%
4,C=C[C@@]12CN3CC[C@]1(O)[C@@](C(=O)OC)(CO2)c1[nH]c2ccccc2c1C3,38.4%
5,COc1ccc(NC(=O)CSc2nnc(-c3ccc4nc(-c5ccc(Cl)cc5)[nH]c4c3)o2)cc1,29.9%
6,Cc1ccc(-c2ccc(SCC(=O)Nc3ccc(Cl)c(C(F)(F)F)c3)nn2)cc1,25.4%
7,CN1CCN(Cc2ccc(NC(=O)c3cncc(C#Cc4cnc5ccc(N[C@H]6CCOC6)nn45)c3)cc2C(F)(F)F)CC1,-67.7% (active)
8,CN(C)c1ccc(/C=C/c2nc3ccccc3c(=O)n2CC(=O)Nc2ccccc2)cc1,-1.24% (active)
9,COc1ccccc1NCc1ccc(CO)n1-c1ccc(C)cc1,101%
10,Cc1ccc(-c2nc3ccc(C(=O)N=Nc4c(O)[nH]c5ccc(Cl)cc45)cc3[nH]2)cc1,-1.74% (active)
11,CN1CCN(c2ccc(Nc3nc(N4CCN(S(=O)(=O)c5ccc(Cl)cc5)CC4)c4sccc4n3)cc2)CC1,64.6%
12,N#Cc1c(-c2ccc(Cl)cc2)cc(-c2ccccc2)nc1OCc1ccccc1,83.4%
13,CN1CCO/C1=C(/NC(=O)c1ccc(Cl)cc1)[P+](c1ccccc1)(c1ccccc1)c1ccccc1,90.1%
14,O=C(Cc1ccc2c(c1)CN(C1CCC(=O)NC1=O)C2=O)NCCc1ccccc1 (centres undefined),-37.2% (active)
15,N#Cc1c(NC(=O)c2ccc(C(F)(F)F)c(Cl)c2)sc2c1CCC(=O)C2,-82.1% (active)
16,COc1ccc2[nH]c(=O)c(CSc3nccc(-c4ccc(Cl)cc4)n3)cc2c1,30.6%
17,C=C1CCC2C3(C)COC(c4c(F)cccc4F)OC3CCC2(C)C1C/C=C1/C(=O)OCC1O (centres undefined),-78.4% (active)
18,COc1ccc([C@H]2C(C(=O)c3ccc(Cl)cc3)C3(N[C@@H]2c2ccccc2)C(=O)Nc2ccc(Cl)cc23)cc1 (some centres undefined),7.71% (active)
